Screens as filed in PubChem BioAssay.
MCF10A rereplic – A quantitative high throughput screen for small molecules that induce DNA re-replication in MCF 10a normal breast cells; actives 2.9% (n = 350,000); MCF 10A DNA re-replication, Hoechst nuclear intensity, 48 h; Potency, µM (highest dose often 46.1 µM), most hits filed as activators; also: nearly all actives have a fitted effect of over 50% in size
SW480 rerep – A quantitative high throughput screen for small molecules that induce DNA re-replication in SW480 colon adenocarcinoma cells | SW480 DNA re-replication, Hoechst DNA content imaging, 48 h | Potency, µM (series often up to 46.1 µM), usual class: activators | actives 1.8% (n = 340,000) | AID 624297, 2012; also: nearly all actives have a fitted effect of over 55% in size
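250 cells/well; 23 nL cpd via pin tool; 48 hr, 37 C, 5% CO2; Hoechst 40 min; imager read of total nuclear intensity, ex 405/em 500-530 nm.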
RORgamma inh – qHTS for inhibitors of ROR gamma transcriptional activity; Drosophila S2 Gal4-RORgamma UAS-luciferase reporter, 20 h; Potency, µM (series often up to 53.6 µM), hits mostly inhibitors; actives 5.4% (n = 310,000); Nuclear receptor ROR-gamma (Mus musculus), P51450; also: nearly all actives have a fitted effect of over 60% in size
Target sequence (P51450 whole entry, looked up, the tested form may be a part): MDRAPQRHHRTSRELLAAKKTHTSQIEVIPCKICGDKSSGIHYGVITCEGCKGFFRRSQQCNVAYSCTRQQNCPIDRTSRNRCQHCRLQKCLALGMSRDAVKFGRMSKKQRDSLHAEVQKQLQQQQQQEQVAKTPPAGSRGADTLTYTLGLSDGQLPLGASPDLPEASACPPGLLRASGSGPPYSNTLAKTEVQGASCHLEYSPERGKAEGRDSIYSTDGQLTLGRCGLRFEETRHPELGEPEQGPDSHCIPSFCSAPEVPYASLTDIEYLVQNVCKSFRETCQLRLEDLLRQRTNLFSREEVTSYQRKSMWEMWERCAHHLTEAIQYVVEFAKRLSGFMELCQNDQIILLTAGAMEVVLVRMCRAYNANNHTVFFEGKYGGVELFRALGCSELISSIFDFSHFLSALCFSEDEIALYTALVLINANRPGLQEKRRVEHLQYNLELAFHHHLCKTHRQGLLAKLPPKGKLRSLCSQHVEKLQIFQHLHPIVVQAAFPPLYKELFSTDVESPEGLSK
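Using a luciferase readout, inhibitors were identified by reduced reporter activity in Drosophila cells coexpressing a copper-inducible Gal4–ROR gamma fusion and UAS-driven Photinus luciferase, incubated 20 hr after 700 uM copper sulfate.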
IL1B secr inh – qHTS for Inhibitors of Inflammasome Signaling: IL-1-beta AlphaLISA Primary Screen | THP-1 LPS/ATP IL-1B secretion, AlphaLISA, 16 h; stronger effect = lower value | activity change, % at 57.5 µM | actives 4.7% (n = 360,000) | AID 743279, 2014; in the data active = activity change below about -50%; inconclusive = mostly about -30% to -49%
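THP-1 cells pretreated 1 hr with compounds (up to 57.5 uM final), then stimulated with LPS (250 ng/mL final) plus ATP (1.25 mM final); secreted IL-1B measured by AlphaLISA after 16 hr, decreased signal indicating inhibition.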
Gal4-VP16 FLuc – VP16 counterscreen qHTS for inhibitors of ROR gamma transcriptional activity; Drosophila S2 Gal4-VP16 UAS-luciferase, luminescence, 20 h; Potency, µM (titrated, usually from 53.6 µM), usual class: inhibitors; actives 3.5% (n = 310,000);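 also: Gal4-VP16 expression switched on by copper sulfate through the metallothionein promoter; nearly all actives have a fitted effect of over 50% in size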
Large screens that a line does not name were inactive. Only some compounds are listed: those with a hit (about 11% of all), similar ones and a draw of the others. Unless noted, calls follow the shape of the dose curve; as a rule, active = well fitted curve in the direction sought with a large enough effect; inconclusive = small, poorly fitted or top-dose-only effect, or another doubt; inactive = no such curve, though single readings can be large; an effect the other way counts as inactive or inconclusive.

Cn1cc(-c2csc(C(C)(O)c3cccnc3)n2)cn1 (centres undefined)	none (no result: MCF10A rereplic, SW480 rerep, RORgamma inh, Gal4-VP16 FLuc)
CCc1ccc(S(=O)(=O)Nc2ccc(-c3nc4cccnc4s3)cc2)s1	MCF10A rereplic inconclusive
COC(=O)c1ccc(OC)c(Cn2c(=O)n(C)c(=O)c3ccccc32)c1	none
Cc1cc2nc(-c3ccc[nH]c3=O)n(Cc3ccc(F)cc3)c2cc1C	none
O=C(Nc1ccccc1Cl)c1cc(C2CCCN(C(=O)c3cccs3)C2)on1 (centres undefined)	none (no result: MCF10A rereplic, SW480 rerep, RORgamma inh, Gal4-VP16 FLuc)
Oc1ccc(/C=N/NC(=S)NC2CC3CCC2C3)cc1 (centres undefined)	MCF10A rereplic inconclusive, RORgamma inh 2.5µM, IL1B secr inh -66, Gal4-VP16 FLuc 11µM
COc1cccc(NC(=O)N(C)C[C@H]2Oc3ncc(Br)cc3C(=O)N([C@H](C)CO)C[C@H]2C)c1	none (no result: MCF10A rereplic, SW480 rerep, RORgamma inh, Gal4-VP16 FLuc)
Nc1nc(SCc2ccccc2Cl)c2ncn(C3OC(CO)C(O)C3O)c2n1 (centres undefined)	none (no result: RORgamma inh, Gal4-VP16 FLuc)
Cc1ccc(NC(=O)CN(C(=O)N2CCN(C)CC2)S(=O)(=O)c2ccc(C)cc2)cc1	none (no result: RORgamma inh, Gal4-VP16 FLuc)
Cc1ccc(S(=O)(=O)c2cc3c(=O)n4ccccc4nc3n(CCCN3CCOCC3)c2=N)cc1C	MCF10A rereplic 23µM, SW480 rerep 23µM, IL1B secr inh -72
CCCCOCCCNc1ncnc2c1[nH]c1ccccc12	MCF10A rereplic inconclusive, SW480 rerep inconclusive, RORgamma inh inconclusive, IL1B secr inh -95, Gal4-VP16 FLuc 10µM
S=c1[nH]cc(Cc2ccccc2)s1	RORgamma inh 13µM, Gal4-VP16 FLuc inconclusive
Cn1c2ccccc2c(=O)c2ccc(C#CC3(N)CCCCC3)cc21	MCF10A rereplic inconclusive, SW480 rerep inconclusive, IL1B secr inh -86
COc1cc(OC)nc(Oc2ccccc2C=O)n1	MCF10A rereplic 16.4µM (no result: RORgamma inh, Gal4-VP16 FLuc)
O=S(Cc1ccc(Br)cc1)Cc1nnc(SCc2ccc(Br)cc2)n1-c1ccccc1 (centres undefined)	MCF10A rereplic 23µM, SW480 rerep inconclusive, RORgamma inh inconclusive, IL1B secr inh -58
COc1ccc(C2C3C=CCC(C)C3C(=O)N2Cc2ccccc2)cc1Cl (centres undefined)	none (no result: MCF10A rereplic, SW480 rerep, IL1B secr inh)
Cc1ccc(C)n1-c1ccc(C(=O)NC2CCN(Cc3ccccc3)CC2)cc1	MCF10A rereplic inconclusive, SW480 rerep inconclusive, IL1B secr inh -59
CC(=O)Nc1cc(-c2cccc(F)c2)cn2c(-c3ccc(S(C)(=O)=O)cc3)cnc12	IL1B secr inh -52.4 (no result: MCF10A rereplic, SW480 rerep, RORgamma inh, Gal4-VP16 FLuc)
O=C(c1cc(COc2ccc(F)cc2Cl)on1)N1CCC(c2ccncc2)CC1	MCF10A rereplic inconclusive, RORgamma inh 11.2µM, IL1B secr inh inconclusive, Gal4-VP16 FLuc 7.08µM
COc1ccc(-c2cc(C(=O)N(C)Cc3cccc(OC)c3OC)c3ccccc3n2)cc1OC	none
N/C(=N\OC(=O)c1ccccc1[N+](=O)[O-])c1ccccn1	SW480 rerep inconclusive
CC(C)C[C@H]1CNC(=O)C(=O)N1C[C@@H]1CCCN1C[C@H](Cc1ccc(O)cc1)N1C[C@H](Cc2ccccc2)N(CC2CCCCC2)C(=O)C1=O	IL1B secr inh -59 (no result: MCF10A rereplic, SW480 rerep, RORgamma inh, Gal4-VP16 FLuc)
C/C(O)=c1/ccc2cccc3nc(C)nc1c23	SW480 rerep inconclusive, RORgamma inh inconclusive, IL1B secr inh -53
CC(=O)C1=C(C)NC(SCC(=O)c2ccc(Cl)c(Cl)c2)=C(C#N)C1c1ccco1 (centres undefined)	SW480 rerep 12µM, RORgamma inh inconclusive, IL1B secr inh -57
COc1ccc(CCNC/C=C/c2ccccc2)cc1	SW480 rerep inconclusive, IL1B secr inh -68 (no result: RORgamma inh, Gal4-VP16 FLuc)
COc1ccc(CCn2c(=N)c(C(=O)NC3CCCC3)cc3c(=O)n4ccccc4nc32)cc1	MCF10A rereplic 21µM, SW480 rerep 23µM, IL1B secr inh -83
O=C(NN=C1c2ccccc2-c2ccccc21)c1cccc(Br)c1	MCF10A rereplic inconclusive, RORgamma inh 1.8µM, Gal4-VP16 FLuc 3.2µM
CN(CCO)c1nc(N)c2c(N)nc3c(c2c1C#N)CC(=O)N3C1CCCC1	none (no result: MCF10A rereplic, SW480 rerep, IL1B secr inh)
CNC(=S)NC1CC2CCC(C1)N2Cc1ccccc1 (centres undefined)	none
S=C(NCc1ccc(Cl)cc1)Nc1ccncc1	SW480 rerep inconclusive, RORgamma inh inconclusive, Gal4-VP16 FLuc 7.1µM
Oc1ccccc1CNCCCN1CCOCC1	MCF10A rereplic inconclusive
CC1CCCCN1CCn1c(=S)[nH]c2cc3c(cc2c1=O)OCO3 (centres undefined)	RORgamma inh 11µM, Gal4-VP16 FLuc inconclusive
COc1ccc(N/N=C(\C#N)C(N)=O)cc1	none
O=C(CCCCCn1c(=S)[nH]c2cc3c(cc2c1=O)OCO3)N1CCN(Cc2ccccc2)CC1	MCF10A rereplic 21µM, SW480 rerep inconclusive (no result: Gal4-VP16 FLuc)
COc1ccc(-c2cnc3c(NC=O)cc(-c4ccccc4OC)cn23)cc1OC	none (no result: MCF10A rereplic, SW480 rerep, RORgamma inh, Gal4-VP16 FLuc)
CC(CO)NS(=O)(=O)c1cc(Cl)ccc1F (centres undefined)	none (no result: MCF10A rereplic, SW480 rerep, RORgamma inh, Gal4-VP16 FLuc)
CCOc1ccc2ccccc2c1/C=N\NC(=O)OC	none
CCOc1cc(/C=N/N=C(\N)c2nonc2N)cc(Br)c1OCc1cccc2ccccc12	MCF10A rereplic inconclusive, SW480 rerep inconclusive, RORgamma inh 13µM, Gal4-VP16 FLuc inconclusive
CC(=O)c1ccc(/C=C/c2nc3ccccc3n2C)o1	MCF10A rereplic 18.4µM, SW480 rerep inconclusive, RORgamma inh 10µM, Gal4-VP16 FLuc inconclusive
O=C(c1ccccc1)c1nn(-c2ccccc2)c2nnc(Cc3ccccc3)c(=O)n12	MCF10A rereplic 23µM, SW480 rerep 18µM
COc1ccc(NC(=O)N(C)C[C@@H]2OCc3cn(nn3)CCCC(=O)N([C@H](C)CO)C[C@H]2C)cc1	none (no result: MCF10A rereplic, SW480 rerep, RORgamma inh, Gal4-VP16 FLuc)
Clc1cccc(N/N=C/c2ccncc2)c1	RORgamma inh inconclusive, IL1B secr inh -53
O=C(O)COc1ccc(Cl)cc1C1CCCCC1	none (no result: RORgamma inh, Gal4-VP16 FLuc)
Cc1ccc(CNC(=O)c2ccc(NS(=O)(=O)c3c(C)noc3C)cc2)cc1	none
N#C/C(=C/c1ccc(N2CCOCC2)o1)c1nc2ccccc2[nH]1	Gal4-VP16 FLuc inconclusive
Cc1ccc(NC2=CC(=O)C(=O)c3ccccc32)cc1	MCF10A rereplic inconclusive, SW480 rerep 5.8µM, RORgamma inh inconclusive, IL1B secr inh -93.2, Gal4-VP16 FLuc inconclusive
Nc1ccn([C@@H]2O[C@H](CNC(=O)[C@@H](Cc3cccnc3)NC=O)[C@@H](O)[C@H]2O)c(=O)n1	none (no result: MCF10A rereplic, SW480 rerep, RORgamma inh, Gal4-VP16 FLuc)
